Screening data deposited in PubChem by Broad Institute.
Shown are actives, neighbours in structure and some others; about 2.2% of the full set was active somewhere.
p53 PUMA act: mutant p53 pathway re-activators, primary screen, cell-based, SW480, luciferase, single point, HTS; activation, % at 9.98 µM; AID 624151, 2012; SW480 PUMA-promoter luciferase, p53 mutant reactivation; hit rate 1.5% among 28,000; in the data active means activation above about 52%; inconclusive means no clear call, values can overlap the other calls
ID4 binder: binders of human ID4 protein, primary screen, biochemical, small molecule microarray, single point; DNA-binding protein inhibitor ID-4 (Homo sapiens), P47928; Flag-ID4 binding, fluorescence F/B; calls only; hit rate 1.2% among 31,000; AID 624137, 2012; call rule not given here;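 further: a binder raises fluorescence above local background on the spot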
Target sequence (P47928 whole entry, looked up): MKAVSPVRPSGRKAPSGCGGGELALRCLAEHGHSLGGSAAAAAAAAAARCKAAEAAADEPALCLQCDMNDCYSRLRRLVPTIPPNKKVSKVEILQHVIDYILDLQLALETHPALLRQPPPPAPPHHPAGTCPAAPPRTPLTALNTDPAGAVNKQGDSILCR
An asterisk follows results filed as active; i = inactive; ? = inconclusive; . = no result given; + = active, no number.

SMILES	p53 PUMA act	ID4 binder
Cc1cc(=O)oc2cc(OC(C)C(=O)Nc3sc4c(c3C#N)CCCC4)ccc12 (stereo not given)	4	i
COC(=O)c1ccccc1NC(=O)CSc1nnc(-c2cc3cccc(OC)c3o2)n1C	0	i
C[C@H]1CN([C@@H](C)CO)C(=O)Cc2cc(NC(=O)Cc3ccccc3)ccc2O[C@H]1CN(C)C(=O)Nc1ccccc1	6	+
COc1ccc(N2C(=O)CC(SCC(=O)Nc3ccc(C)c(C)c3)C2=O)cc1 (stereo not given)	-6	i
COc1ccc(C(=O)CSc2nnc(-c3ccccc3)n2-c2ccc(Br)cc2)cc1	-4	i
CCCCN(C)S(=O)(=O)c1cc(-c2nnc3c4ccccc4c(C)nn23)ccc1OC	9	i
CC(=O)NCCNC(=O)c1cc2ccccc2oc1=O	-2	i
OCc1c[nH]c2ccccc12	-9	i
CCC(SC1=NCCS1)C(=O)Nc1ccc(-c2nc3ccc(C)cc3s2)cc1 (stereo not given)	?	i
CSc1nc(SCC(=O)N(c2ccccc2)c2ccccc2)c2c3c(sc2n1)CCC3	-2	i
NC(=O)CCCc1c[nH]c2ccccc12	79*	i
CC(=O)O[C@@H]1CC2C(C)(C)CCC[C@]2(CO)C2=C1C(=O)C(C(C)C)C(=O)C2=O (stereo not given in full)	.	i
CCc1ccc(OCC(=O)Nc2ccc3oc(-c4ccccc4F)nc3c2)cc1	-29	i
CCC(=O)N(C)C[C@@H]1Oc2cc(C#CC3CC3)ccc2S(=O)(=O)N([C@@H](C)CO)C[C@H]1C	1	+
O=C(CC1NC(=O)NC1=O)Nc1ccc(F)cc1 (stereo not given)	-2	i
COc1cc(SC)ccc1-c1nc2ccncc2[nH]1	59*	i
COc1ccc(OCC(=O)Nc2ccc(NC(=O)c3ccco3)c(OC)c2)cc1	16	i
Cc1ccccc1C(=O)Nc1ccc2nc(SCC(=O)Nc3ccc([N+](=O)[O-])cc3)sc2c1	20	i
Cn1c(SCC(=O)Nc2ccccc2Cl)nnc1-c1cccnc1	13	i
COc1ccc2c(=O)c(-c3ccc(OC)c(OC)c3)coc2c1	124*	i
Cc1ccc(NC(=O)COc2ccc(Cl)c(C)c2)c([N+](=O)[O-])c1	59*	i
COc1cc(C(=O)OCc2ccc(-c3cccc(Cl)c3Cl)o2)cc(OC)c1OC	-8	i
OC(COc1ccc(Cl)cc1)CSc1ccccn1 (stereo not given)	78*	i
CCC(C)Nc1nc(OC)nc(Oc2ccc(=O)[nH]n2)n1 (stereo not given)	0	i
Cc1[nH]c(=O)[nH]c(=O)c1NS(=O)(=O)c1ccc2c(c1)CCCC2	0	i
SMILES	p53 PUMA act	ID4 binder
NCCNc1ccc([N+](=O)[O-])c(Sc2nc3ccccc3[nH]2)c1	-18	i
O=C(CC1(O)C(=O)N(Cc2ccccc2)c2ccc(Br)cc21)c1ccccc1[N+](=O)[O-] (stereo not given)	5	i
O=C(NCCNc1ccc(C(F)(F)F)cc1[N+](=O)[O-])c1cccc(Br)c1	3	i
Cc1cc2nc(-c3ccc(C)c(NC(=O)COc4ccc([N+](=O)[O-])cc4)c3)oc2cc1C	66*	i
CC(CC(N)=O)OC(=O)c1cc(Cl)cc(O)c1O (stereo not given)	.	i
COc1cccc(C(=O)c2oc3ccccc3c2NC(=O)COc2ccccc2)c1	21	i
Cc1cc(=O)oc2cc(NC(=S)NCc3ccccn3)ccc12	81*	i
CC1(C)CC(=O)c2c(O)cc(OCC(=O)c3cccc([N+](=O)[O-])c3)cc2O1	75*	i
CCN(CC)S(=O)(=O)c1ccc(OC)c(NC(=O)c2cc3ccccc3oc2=O)c1	3	i
O=C(Nc1ccccc1C(=O)NCc1ccco1)c1ccccc1I	5	i
CCCn1nnnc1NC(=O)COc1ccc(Cl)c(C)c1	-11	i
COC(=O)c1c(NC(=O)COc2ccccc2)sc(C(N)=O)c1C	-3	i
Cc1ccc(NC(=O)COc2ccccc2Cl)c([N+](=O)[O-])c1	60*	i
Cc1ccc(NC(=O)COc2ccc(C(C)(C)C)cc2)c([N+](=O)[O-])c1	18	i
COc1c(O)cc2c(c1O)C(=O)OC(C)C2O (stereo not given)	1	i
C[C@H]1CCCCO[C@@H](CN(C)C(=O)Nc2ccccc2)[C@@H](C)CN([C@@H](C)CO)C(=O)c2cc(NC(=O)c3ccncc3)ccc2O1	3	+
CCc1cccc(C)c1NC(=O)CSc1nnc(-c2ccccc2)n1-c1ccccc1	-1	i
C[C@@H]1CN([C@@H](C)CO)C(=O)c2cc(NC(=O)CCCN(C)C)ccc2O[C@H]1CN(C)S(=O)(=O)c1cccs1	1	i
Cc1cc2ncn(CC(O)COc3ccc(N)cc3)c2cc1C (stereo not given)	17	i
Cc1ccc(C)c(S(=O)(=O)NCC(=O)Nc2ccc(F)c(Cl)c2)c1	3	i
Cn1ccc2cc3c(cc21)CCN3C(=O)Nc1cccnc1	69*	i
Cn1c(SCC(=O)Nc2cccc3ccccc23)nnc1-c1ccc(F)cc1	10	i
CSc1ccccc1NC(=O)CN(c1ccc(Cl)cc1)S(C)(=O)=O	-5	i
COC(=O)c1ccccc1NC(=O)CSc1nc(-c2ccccc2)cc(=O)[nH]1	3	i
CN(CC(=O)N1CCC(C(N)=O)CC1)S(=O)(=O)c1ccc(F)cc1	2	i
SMILES	p53 PUMA act	ID4 binder
COc1ccccc1CCNC(=O)c1c(-c2c(F)cccc2Cl)noc1C	16	i
O=c1c2ccccc2ncn1CCCOc1ccccc1[N+](=O)[O-]	92*	i
Cc1cccc(C)c1OCC(=O)Nc1ccc([N+](=O)[O-])cc1O	4	i
O=c1c(O[C@@H]2O[C@H](CO)[C@H](O)[C@H](O)[C@H]2O)c(-c2cc(O)c(O)c(O)c2)oc2cc(O)cc(O)c12	.	i
O=C(COc1ccc([N+](=O)[O-])cc1)Nc1cccc(-c2nc3cc(Cl)ccc3o2)c1	60*	i
O=C(COc1cccc2ccccc12)Nc1cc([N+](=O)[O-])ccc1O	67*	i
O=C(CSc1nc2ccc(NC(=O)c3ccccc3F)cc2s1)c1cccc([N+](=O)[O-])c1	76*	i
CCC(=O)N(C)C[C@@H]1Oc2cc(-c3cccc(OC)c3)ccc2S(=O)(=O)N([C@@H](C)CO)C[C@@H]1C	4	+
Cc1nc(SCC(=O)Nc2ccc3ccccc3c2)n[nH]1	-11	i
O=C(CSc1ncnc2sc3c(c12)CCCCC3)Nc1ccc2c(c1)OCCO2	-4	i
O=C(CSc1nc2ccccc2c(=O)[nH]1)Nc1ccc(F)cc1F	2	i
COc1ccc2c(c1)c(CC(=O)OCc1ccccn1)c(C)n2C(=O)c1ccc(Cl)cc1	-8	i
Cc1cccc(-n2c(SCC(=O)c3ccccc3)nnc2-c2ccncc2)c1C	11	i
COc1ccc(-c2coc3cc(OC(C)=O)cc(OC(C)=O)c3c2=O)cc1	130*	.
Cc1ccc(C(C)C)c(OCC(=O)Nc2ccccc2C#N)c1	-22	i
